Screening results deposited in PubChem by Buhrlage Lab, Dana-Farber Cancer Institute and Novartis Institutes for BioMedical Research (Cambridge, Mass).
USP28 inh: inhibitors of human USP28 deubiquitinase. purified USP28, Ub-rhodamine cleavage fluorescence, 30 min. inhibition, % at 25 µM. 47,000 compounds, 3% hits
USP17 block: inhibitors of human USP17 deubiquitinase; inhibition, % at 50 µM; Ubiquitin carboxyl-terminal hydrolase 17-like protein 5 (Homo sapiens), A8MUK1; 47,000 compounds, 6.5% hits; AID 1645855, 2021; purified USP17, Ub-rhodamine cleavage fluorescence, 3 h
OTUD3 inh: inhibitors of human OTUD3 deubiquitinase. purified OTUD3, Ub-rhodamine fluorescence, 2 h. inhibition, % at 25 µM. 47,000 compounds, 0.7% hits
Target sequence (Q5T2D3 whole entry, looked up): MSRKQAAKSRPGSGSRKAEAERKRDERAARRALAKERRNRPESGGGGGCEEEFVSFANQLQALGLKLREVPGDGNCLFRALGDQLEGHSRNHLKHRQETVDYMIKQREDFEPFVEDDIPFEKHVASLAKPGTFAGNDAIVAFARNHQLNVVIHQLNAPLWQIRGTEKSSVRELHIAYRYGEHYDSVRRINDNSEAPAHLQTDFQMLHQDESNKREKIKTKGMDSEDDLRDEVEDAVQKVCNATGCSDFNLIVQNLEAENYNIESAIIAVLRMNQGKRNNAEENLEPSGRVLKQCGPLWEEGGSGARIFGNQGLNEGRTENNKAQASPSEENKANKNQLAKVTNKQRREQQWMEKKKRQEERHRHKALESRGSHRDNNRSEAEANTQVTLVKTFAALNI
USP30 inh: inhibitors of human USP30 deubiquitinase; Ubiquitin carboxyl-terminal hydrolase 30 (Homo sapiens), Q70CQ3; AID 1645860, 2021; 47,000 compounds, 5.3% hits; inhibition, % at 25 µM; purified USP30, Ub-rhodamine cleavage fluorescence
Numbers stand for hits; n = inactive; x = no result given. The list is not random: actives were taken first. Their share in the collection is about 11%. Cut-off read from the data, not from the text of the source: active = inhibition above about 30%; inactive = the rest.

SMILES	USP28 inh	USP17 block	OTUD3 inh	USP30 inh
O=C(c1nc(Cc2c[nH]c3ccccc23)no1)N1CCOCC1	n	n	n	n
CCN(C(=O)Cc1ccccc1OC)c1nc2c(s1)CCc1occc1-2	n	37.4	n	n
C[C@@H]1CC[C@]2(C)CC[C@]3(C)C(=CCC4[C@@]5(C)CC[C@H](O)C(C)(C)C5CC[C@]43C)C2[C@H]1C (some centres not stated)	n	n	n	n
N#Cc1c(-c2ccccc2)cc(N2CCN(C3CCCCC3)CC2)n2c1nc1ccccc12	n	n	n	n
Cc1c(C)c2ccc(OCC(=O)NCc3ccncc3)c(C)c2oc1=O	n	46	n	81
CCOC(=O)c1ccc2nc(NC(=O)Cc3cccc4ccccc34)sc2c1	n	n	n	36.3
CSc1ccc(CNC(=O)CC2CCN(S(=O)(=O)c3ccc(C)cc3)CC2)cc1	30	n	n	50
Cc1ccc(-c2cc(C(F)F)n3ncc(C(=O)Nc4ccc(O)cc4)c3n2)cc1	n	35	n	n
COc1cc(C(=O)Nc2ncc3c(n2)CC(c2ccc(C)cc2)CC3=O)cc(OC)c1OC (configuration not stated)	n	n	n	n
CCc1nc2sc3c(NCCN4CCOCC4)ncnc3c2c2c1COC(C)(C)C2	n	n	n	n
Cc1cccc(NC(=O)N2CCC3(CC2)N=C(c2ccccc2)C(=O)N3)c1	n	n	n	n
N#Cc1ccc(S(=O)(=O)N2CC[C@H](c3nc4ccccc4[nH]3)C2)cc1	n	n	n	n
COc1ccc(Cl)cc1C(=O)Nc1nnc2n1CCCS2	n	n	n	n
CN(C)CCCN(C(=O)c1cc2ccccc2oc1=O)c1nc2ccc(F)cc2s1	44	55	n	79
Cc1ccc(C(=O)Nc2ccc(C)c(C)c2)c(C)c1	n	n	n	n
N#Cc1ccc(CC2(Cc3ccc(C#N)cc3)C(=O)N(Cc3ccccn3)C(=O)c3ccccc32)cc1	n	n	n	44
O=C(NCc1ccc2c(c1)OCO2)c1cc2ccccc2s1	41	n	n	n
COc1cccc(C2CC(=O)Nc3c2sc(C(=O)O)c3-c2ccc(C)cc2)c1 (configuration not stated)	n	n	n	30
Nc1ncncc1-c1noc([C@@H]2CCCN2C2CCOCC2)n1	n	n	n	n
O=C(NCc1ccc(F)cc1)c1ccc2noc(-c3ccccc3)c2c1	n	n	n	n
COc1cccc(C(=O)N2CCN(c3ncnc4c3nnn4Cc3ccccc3)CC2)c1	33	n	n	35
Cc1c(Cl)cccc1NC(=O)C1CCCN(c2nnc(-n3cccc3)s2)C1 (configuration not stated)	n	n	n	n
O=C(c1ccn[nH]1)N1CCOCC(Cc2ccc3[nH]ncc3c2)C1 (configuration not stated)	n	n	n	n
Nc1c(-c2ccc(Cl)cc2)cnc2cc(-c3ccc(Cl)c(Cl)c3)nn12	n	41	n	60
O=C(CCn1c(=O)c2ccccc2n(Cc2ccc(F)cc2Cl)c1=O)NCc1ccco1	n	38.2	n	n
SMILES	USP28 inh	USP17 block	OTUD3 inh	USP30 inh
Cc1cccc(C(=O)N[C@@H]2C(=O)Nc3c(c(C)nn3C)[C@H]2c2cccc(C(F)(F)F)c2)c1	n	n	n	n
O=c1[nH]cccc1NS(=O)(=O)c1ccc(F)cc1	n	86	n	n
COc1cccc(CNCc2nc(NCc3cccc(OC)c3)c3c(C)c(C)sc3n2)c1	37	n	n	42
O=C(Cc1cccc2ccccc12)NCc1ccc2[nH]c3c(c2c1)CCCC3	n	n	n	n
Cc1ccc(S(=O)(=O)CCc2nc(-c3ccc(N4CCC(C)CC4)cc3)no2)cc1	n	x	n	45
CSc1ccc(CNC(=O)Cn2c(=O)[nH]c3c(-c4ccccc4)c[nH]c3c2=O)cc1	n	n	n	n
COc1cnc(CSc2ncccn2)cc1OCC(=O)Nc1cc(C)ccc1C	n	n	n	55.0
O=C(Cc1cccc(F)c1)NCC(=O)Nc1nc2ccccc2[nH]1	n	n	n	n
COc1cc(-c2ccccc2)c(O)c(O)c1-c1ccccc1	96	99	91	91
CCCN(C(=O)c1sc2nc3n(c(=O)c2c1C)CCCCC3)c1ccc(C(C)C)cc1	n	n	n	n
CC(C)(C)c1ccc(C(=O)Nc2ccc(O)c(-c3nc4cnccc4o3)c2)cc1	n	n	n	n
CC(C)Cn1cnc2c1c(=O)n(CC(=O)NCCc1ccc(F)cc1)c(=O)n2Cc1ccccc1	n	n	n	43
COC1CCC(C(=O)N2CCCN(c3cc(-c4cc5ccccc5s4)ncn3)CC2)CC1 (configuration not stated)	n	n	n	n
Cc1ccc(CS(=O)Cc2ccc(C(=O)NCc3ccc4c(c3)OCO4)o2)cc1 (configuration not stated)	n	n	n	n
COc1ccc(OCC(=O)N2CCC(c3nc4ccccc4cc3C(N)=O)CC2)cc1	n	n	n	n
CC(C)CCNC(=O)c1nc(CS(=O)(=O)c2ccc(Cl)cc2)no1	n	n	n	n
COc1ccc(C(CNc2ncnc3sccc23)N2CCOCC2)cc1 (configuration not stated)	n	n	n	n
Cn1cc2nc(SCC(=O)NCc3ccccc3Cl)n(CC3CC3)c(=O)c2n1	n	n	n	32
Nc1c(-c2ccc(Cl)cc2)cnc2nc(Sc3ncc(C(F)(F)F)cc3Cl)nn12	n	n	30	33
CC(C)Cc1cc(C(=O)NC(C)CCc2ccc(F)cc2)nc(=O)[nH]1 (configuration not stated)	n	n	n	n
O=[N+]([O-])c1ccc(Cc2nnc(-c3ccccc3Cl)o2)cc1	48	35	n	n
CCOc1ccc(C(=O)Nc2cccc(-c3nc4ccccc4o3)c2)cc1Br	n	n	n	n
Cc1cc2cc(CNC(=O)Cc3ccc([N+](=O)[O-])cc3)ccc2[nH]1	n	37	n	n
O=c1c2cc(-c3ccccc3)sc2n(Cc2ccc(F)cc2)c(=O)n1-c1ccccc1	n	n	n	n
COc1ccc(NC(=O)CSc2ncnc3c2sc2nc(CC(C)C)c4c(c23)CCC4)cc1	n	n	n	n
SMILES	USP28 inh	USP17 block	OTUD3 inh	USP30 inh
Cc1cc(C(=O)N2CCc3nc(C(=O)Nc4cccnc4)sc3CC2)no1	n	n	n	n
COc1ccc(NS(=O)(=O)c2cc(NC(=O)CCC(=O)c3ccc(F)cc3)ccc2C)cc1	n	n	n	36
O=C(CSc1nnc2ccc(-c3ccccc3)nn12)Nc1ccc(F)cc1	n	43	n	34
Cc1sc2ncnc(-n3ncc(C#N)c3N)c2c1-c1ccccc1	x	n	n	x
Cc1cccc2c(C(=O)N3CCCC3)cc(N(C)C)nc12	n	n	n	n
c1ccc(-c2cn(-c3ccccc3)c3ncnc(NC4CC4)c23)cc1	35	n	n	n
Cc1ccc(C)c(N(C(C)C(=O)NCc2ccncc2)S(C)(=O)=O)c1 (configuration not stated)	n	35.3	n	35.1
COc1ccc(NC(=O)Cn2c(=O)n(Cc3ccco3)c(=O)c3ccc(C(=O)NC4CCCC4)cc32)cc1	n	n	n	n
Cn1c(=O)c2c(SCc3c(F)cccc3Cl)nc(-c3cccs3)nc2n(C)c1=O	n	n	n	n
O=C(NCc1ccccc1)C1CCN(C2=NS(=O)(=O)c3ccccc32)CC1	x	n	n	x
COc1ccccc1-c1nc2c3c(ncn2n1)Oc1c(c(C)nn1-c1ccccc1)C3c1cccnc1 (configuration not stated)	n	54	n	n
